Cruzain noTriton – cruzain (T. cruzi) inhibition without detergent; P25779; purified cruzain, Z-FR-AMC fluorescence, no detergent; Potency, µM, for the others: max response, negative = inhibition, usual class: inhibitors; 200,000 tested, 2.3% active;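 further: plate controls were enzyme without inhibitor for no effect and buffer without enzyme for full effect; nearly all actives have a fitted effect of over 40% in size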
Target sequence (P25779 123-467 limits assumed): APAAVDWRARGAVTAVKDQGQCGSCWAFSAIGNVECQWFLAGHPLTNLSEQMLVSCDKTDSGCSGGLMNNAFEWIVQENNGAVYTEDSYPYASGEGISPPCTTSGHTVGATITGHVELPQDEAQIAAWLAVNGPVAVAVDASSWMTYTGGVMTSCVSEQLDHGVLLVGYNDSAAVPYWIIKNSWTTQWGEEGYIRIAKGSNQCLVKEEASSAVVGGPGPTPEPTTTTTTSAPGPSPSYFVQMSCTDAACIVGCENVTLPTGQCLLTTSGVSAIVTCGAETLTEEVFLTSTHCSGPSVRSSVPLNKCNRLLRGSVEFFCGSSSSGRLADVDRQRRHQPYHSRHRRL
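Detergent-free condition (0.00005% Triton X-100) in acetate buffer pH 5.5 with DTT. 1.5 nM enzyme and compound were pre-mixed 15 min, then 2 uM Z-FR-AMC substrate added; reaction progress from fluorescence change between first and third reads (60 s).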
Cruzain Triton – blocks cruzain activity in presence of Triton detergent; P25779; purified cruzain, Z-FR-AMC fluorescence, 0.01% Triton; Potency, µM, without a hit: max response, negative = inhibition, hits mostly inhibitors; 200,000 tested, 0.43% active; AID 1478;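 further: plate controls were neutral wells for no effect and buffer without enzyme for full effect; nearly all actives have a fitted effect of over 40% in size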
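Enzyme 1.5 nM, Z-FR-AMC 2 uM, NaOAc 100 mM pH 5.5, DTT 5 mM, Triton X-100 0.01%; 15 min RT compound preincubation; kinetic ex360/em450, 60 s delta.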
Numbers without * were called inactive. An excerpt weighted towards active compounds, which were near 2.6% of everything screened. The call rests on the fitted dose curve; in most records, active means well fitted curve in the direction sought with a large enough effect; inconclusive means small, poorly fitted or top-dose-only effect, or another doubt; inactive means no such curve, though single readings can be large; an effect the other way counts as inactive or inconclusive. Potency means the concentration at half of the fitted maximal effect.

What do the screens show for `Cc1ccc(-c2nc3c(cnn3-c3ccccc3)c(=O)n2-c2ccc(Cl)cc2)cc1`?
Cruzain noTriton: -11%; Cruzain Triton: -3%

What do the screens show for `Clc1nc(-c2cccnc2)nc2scc(-c3ccccc3)c12`?
Cruzain noTriton: -16%; Cruzain Triton: -4%

What do the screens show for `Cc1ccc2nc(NC(=O)c3ccc(Cl)s3)sc2c1`?
Cruzain noTriton: 13µM*; Cruzain Triton: 1%

Results for O=C(c1cnccn1)N1CCC2(CC1)CN(C(c1ccccc1)c1ccccc1)C2 ?
Cruzain noTriton: -2%; Cruzain Triton: -2%

What do the screens show for `Cc1ccc(OCC(=O)NC(=S)Nc2ccc3c4c(cccc24)CC3)cc1`?
Cruzain noTriton: inconclusive; Cruzain Triton: -12%

Results for COc1cc(Nc2nc(SCc3ccccc3F)nc3ccccc23)cc(OC)c1 ?
Cruzain noTriton: 25%; Cruzain Triton: 1%

How did CN1CCc2cc3c(cc2[C@@H]1[C@@H]1C(=O)Oc2c1ccc1c2OCO1)OCO3 do in these assays?
Cruzain noTriton: -12%; Cruzain Triton: 8%

Results for Cc1ccc(S(=O)(=O)N2CCN(C(=O)CSc3ncc(C(F)(F)F)cc3Cl)CC2)cc1 ?
Cruzain noTriton: 7%; Cruzain Triton: -4%

What do the screens show for `NC(=O)c1c(NC(=O)CSc2nc3c(c(C(F)(F)F)n2)CCc2ccccc2-3)sc2c1CCCC2`?
Cruzain noTriton: inconclusive; Cruzain Triton: 0%

How did CCc1ccc(NC(=O)Cn2ccn(-c3ccc(OC)cc3)c(=O)c2=O)cc1 do in these assays?
Cruzain noTriton: 14%; Cruzain Triton: -10%

How did CCCOc1ccc(C(=O)NC(=S)Nc2nc3ccc(C)cc3s2)cc1 do in these assays?
Cruzain noTriton: 25µM*; Cruzain Triton: 7%

How did O=C(NCCc1nc2ccccc2n1Cc1ccc(Cl)cc1)c1ccccc1 do in these assays?
Cruzain noTriton: 17%; Cruzain Triton: 6.3µM*

Results for Cc1cccc(N(C)C(CNS(=O)(=O)c2ccccc2)c2ccccc2)c1 (stereo not drawn) ?
Cruzain noTriton: 8%; Cruzain Triton: -9%

What do the screens show for `COC(=O)C1CCN(S(=O)(=O)c2cc3c4c(c2)CC(=O)N4CCC3)CC1`?
Cruzain noTriton: inconclusive; Cruzain Triton: -1%

What do the screens show for `O=C(CSc1nc2ccccc2s1)Nc1ccc2c(c1)oc1ccccc12`?
Cruzain noTriton: 16µM*; Cruzain Triton: -2%

How did CCN(CC)C(=S)SCC(=O)Nc1nc(-c2ccccc2)c(-c2ccccc2)o1 do in these assays?
Cruzain noTriton: 32µM*; Cruzain Triton: -2%

Results for COc1ccc(OCCn2cc(/C=N/NC(=O)c3ccncc3)c3ccccc32)cc1 ?
Cruzain noTriton: inconclusive; Cruzain Triton: -8%

What do the screens show for `COc1ccccc1NC(=O)c1cc(Cl)ccc1NC(=O)c1ccco1`?
Cruzain noTriton: 3%; Cruzain Triton: -3%

Results for N#CC(C#N)=NNc1ccc(OC(F)(F)F)cc1 ?
Cruzain noTriton: 4%; Cruzain Triton: inconclusive

Results for Cc1ccc(NC(=O)N2CCN(Cc3nc4ccc(C)cc4o3)CC2)c(Cl)c1 ?
Cruzain noTriton: 21%; Cruzain Triton: -1%

Results for COc1ccc(O)c(C(=O)c2cc(C(=O)NCCc3ccccc3)c(=O)n(CCc3ccccc3)c2)c1 ?
Cruzain noTriton: -2%; Cruzain Triton: -5%

How did O=C(COC(=O)CNC(=O)c1ccccc1)Nc1cccc(Br)c1 do in these assays?
Cruzain noTriton: -15%; Cruzain Triton: inconclusive

Results for CC1CCN(c2ccc(/C=N/n3nnnc3N)cc2[N+](=O)[O-])CC1 ?
Cruzain noTriton: -10%; Cruzain Triton: -1%

How did CC(=O)c1cccc(NC(=O)c2c(N3CCCC3=O)c3cc(F)ccc3n2C)c1 do in these assays?
Cruzain noTriton: -5%; Cruzain Triton: -7%

What do the screens show for `COc1ccc(Cl)cc1C(=O)NNC(=S)NC(=O)c1cc(-c2ccccc2)nc2ccccc12`?
Cruzain noTriton: 3.2µM*; Cruzain Triton: 3%

How did O=C1CSC2(C(=O)N(Cc3c(F)cccc3Cl)c3ccccc32)N1c1ccc(F)c(F)c1 (stereo not drawn) do in these assays?
Cruzain noTriton: -19%; Cruzain Triton: -7%

Results for CCN1C(=O)/C(=C/C=C2/Sc3ccc4ccccc4c3N2CCO)SC1=S ?
Cruzain noTriton: -21%; Cruzain Triton: -3%

Results for COc1ccc(C2=C(C)C(N3CCC(C(=O)Nc4cc(C)ccc4C)CC3)=NS2(=O)=O)cc1 ?
Cruzain noTriton: 21%; Cruzain Triton: 0%

How did Cc1ccc(NC(=O)NC(=O)COc2ccc(Cl)cc2Cl)c(C)c1 do in these assays?
Cruzain noTriton: 13µM*; Cruzain Triton: 0%

Results for CCCC(=O)Nc1ccc(-c2ccc(NC(=O)CCC)cc2)cc1 ?
Cruzain noTriton: 13µM*; Cruzain Triton: -1%

What do the screens show for `COC(=O)N1CC=CC1(C)C(=O)NCc1ccc(C)o1` (stereo not drawn)?
Cruzain noTriton: 12%; Cruzain Triton: 2%

What do the screens show for `COc1cc(/C=C(\C#N)c2nc3ccccc3[nH]2)cc(Br)c1OCc1ccc(F)cc1`?
Cruzain noTriton: 25µM*; Cruzain Triton: -4%

What do the screens show for `CSc1cccc(NC(=O)C2CCN(S(=O)(=O)c3ccc4[nH]c5c(c4c3)CCCCC5)CC2)c1`?
Cruzain noTriton: 13µM*; Cruzain Triton: 3%

Results for CCOCN(C(=O)CSc1nc2ccccc2[nH]1)c1c(C)cccc1CC ?
Cruzain noTriton: -5%; Cruzain Triton: -7%

Results for CC(C)c1ccc(OCC(=O)NC(=S)Nc2ccc3c4c(cccc24)CC3)cc1 ?
Cruzain noTriton: 25µM*; Cruzain Triton: 1%

What do the screens show for `COc1cccc(C(=O)Oc2cc3c4c(c2)C(C)=CC(C)(C)N4C(=O)C3=O)c1`?
Cruzain noTriton: 14%; Cruzain Triton: -4%

How did CC1(C)Cc2c(C#N)c(N3CCCC3)nc(-c3ccco3)c2CO1 do in these assays?
Cruzain noTriton: inconclusive; Cruzain Triton: -4%

How did Cc1cc(NC(=O)COC(=O)c2oc3c(ccc4ccccc43)c2C)no1 do in these assays?
Cruzain noTriton: 20µM*; Cruzain Triton: 1%

How did COc1cc(/C=N/NC(N)=O)cc(Br)c1OCc1ccc(C)cc1 do in these assays?
Cruzain noTriton: inconclusive; Cruzain Triton: 6%

How did C[C@@](O)(CNS(=O)(=O)c1ccccc1)c1ccccc1 do in these assays?
Cruzain noTriton: 1%; Cruzain Triton: 4%

How did COc1ccc(-n2cc(C(=O)NCCc3ccc(C)cc3)c3ccccc3c2=O)cc1 do in these assays?
Cruzain noTriton: 25µM*; Cruzain Triton: -5%

How did O=C(Cc1ccccc1)c1nc2ccccc2s1 do in these assays?
Cruzain noTriton: -13%; Cruzain Triton: -15%

How did CCc1cccc(NC(=O)Cn2c(=O)n(CCCCCC(=O)NCc3ccc(F)cc3)c(=O)c3sccc32)c1 do in these assays?
Cruzain noTriton: -23%; Cruzain Triton: -2%

What do the screens show for `Cc1cc(NC(=O)c2ccc(F)cc2F)n(-c2nc3ccccc3[nH]2)n1`?
Cruzain noTriton: 20µM*; Cruzain Triton: 4%

What do the screens show for `CN(C)c1ccc(-c2nc(-c3ccncc3)no2)cc1[N+](=O)[O-]`?
Cruzain noTriton: -6%; Cruzain Triton: -2%

What do the screens show for `O=c1c(CCc2ccccc2)nc2cnc(Nc3ccccc3)nc2n1Cc1cccs1`?
Cruzain noTriton: 25µM*; Cruzain Triton: 4%

Results for COC(=O)CNC(=O)C1CCN(C(=O)OCc2ccccc2)CC1 ?
Cruzain noTriton: -1%; Cruzain Triton: -5%

Screens from PubChem.
